Compounds without any hit were thinned out: in the full panel of roughly 83,000, 20% have a hit.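 Growth was measured after 48 h exposure to one concentration of compound in 96-well plates. Values under 10 count as active.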 Values without a mark were called inactive. Active and inactive are the calls of the source.
Key:
Experiment in all cases: NCI-60 one-dose screen, 48 h (100 = growth as untreated, 0 = no growth, -100 = all killed)
Settings in all cases: 10 µM unless noted
[1] = system: NCI-H23 lung
[2] = system: NCI-H226 lung
[3] = system: NCI-H322M lung
[4] = system: HOP-62 NSCLC
[5] = system: NCI-H460 lung
[6] = system: HOP-92 NSCLC
[7] = system: NCI-H522 lung
[8] = system: A549/ATCC NSCLC
[9] = system: 786-0 renal
[10] = system: COLO 205 colon
[11] = system: DU-145 prostate
[12] = system: K-562 leukemia
[13] = system: MALME-3M melanoma
[14] = system: MDA-MB-231 breast
[15] = system: RXF 393 renal
[16] = system: SF-268 CNS
[17] = system: SF-295 CNS
[18] = system: SF-539 CNS
[19] = system: UACC-257 melanoma
[20] = system: M14 melanoma

| SMILES | growth [1] | growth [2] | growth [3] | growth [4] | growth [5] | growth [6] | growth [7] | growth [8] | growth [9] | growth [10] | growth [11] | growth [12] | growth [13] | growth [14] | growth [15] | growth [16] | growth [17] | growth [18] | growth [19] | growth [20] |
| --- | --- | --- | --- | --- | --- | --- | --- | --- | --- | --- | --- | --- | --- | --- | --- | --- | --- | --- | --- | --- |
| c1csc(-c2nc(-c3cc4ccccc4c(N4CCOCC4)n3)cs2)c1 | 87.8% | 107% | 94.1% | 97.6% | 100% | 116% | 93.8% | 95.6% | 96.9% | 20.5% | 113% | 102% | 0.576% (active) | 88.7% | 111% | 91.6% | 101% | 103% | 17.3% | 49.1% |
| Fc1ccc(NCc2nnc(-c3ccc(Cl)cc3)o2)cc1 | 70.1% | 71.8% | 82.5% | 84.6% | 83.7% | 67% | 56.5% | 66.1% | 87.8% | 90% | 95.5% | 53.8% | 93.8% | 55.6% | 84.8% | 77.9% | 77.9% | 90.6% | 68.4% | 77.9% |
| CC(=O)O[C@H]1CC[C@]2(C)[C@H]3C(=O)C=C4[C@@H]5C[C@](C)(C(=O)N6CCCNCC6)CC[C@]5(C)CC[C@@]4(C)[C@]3(C)CC[C@H]2C1(C)C | 40.1% | 76.6% | 19.8% | -50.4% (active) | -83.8% (active) | 31.1% | 30% | -52.8% (active) | -71.9% (active) | -87.7% (active) | 4.85% (active) | -11.3% (active) | -71.7% (active) | -84.6% (active) | -89.4% (active) | 69.6% | 60.2% | -92.9% (active) | 75.7% | 6.84% (active) |
| Cc1ccc(S(=O)(=O)Nc2ccc(-c3cc(-c4cccc(F)c4)c(C#N)c(=O)[nH]3)cc2)cc1 | 87.7% | 79.6% | 90% | 92.3% | 98.2% | 72.9% | 87.2% | 68.2% | 102% | 115% | 84% | 54.9% | 92.6% | 87.4% | 83.1% | 74.2% | 87.9% | 90.1% | 103% | 81.3% |
| c1cc(N2CCCC2)c2nc(-c3[nH]ncc3Nc3ncnc4[nH]ccc34)[nH]c2c1 | -45.3% (active) | -40.4% (active) | -21.1% (active) | -13.6% (active) | -4.99% (active) | -1.33% (active) | -11.3% (active) | -7.17% (active) | -26.1% (active) | -65.9% (active) | -4.71% (active) | 6.25% (active) | -41.4% (active) | -15.2% (active) | -75.9% (active) | -25.1% (active) | -34% (active) | -54.3% (active) | -12.8% (active) | -77.1% (active) |
| COc1cc(NC(C)CN(CC(C)C)C(C)C)c2ncccc2c1 (stereo not given) | 83.7% | 89.7% | 100% | 109% | 106% | 74.4% | 101% | 105% | 111% | 96.9% | 106% | 98.1% | 104% | 81.1% | 113% | 94.7% | 110% | 103% | 99.5% | 102% |
| CC1(C)C(=O)CC[C@]2(C)[C@H]3C(=O)C=C4[C@@H]5C[C@@](C)(C(=O)NCCNCCN)CC[C@]5(C)CC[C@@]4(C)[C@]3(C)CC[C@@H]12 | 98.4% | 96.8% | 108% | 94.1% | 99.2% | 66.2% | 111% | 97.6% | 99.9% | 108% | 102% | 86.6% | 92.2% | 102% | 103% | 83.9% | 101% | 98.7% | 101% | 90.6% |
| N#Cc1c(-c2ccc(O)cc2)c2c(N)nn(-c3ccccc3)c2[nH]c1=O | 98.9% | 94.5% | 103% | 100% | 110% | 96.6% | 91.3% | 117% | 107% | 122% | 109% | 107% | 105% | 97.8% | 113% | 100% | 110% | 95.7% | 109% | 99.4% |
| Clc1ccccc1-c1nc(Nc2nc3ccccc3s2)nc(C(Cl)(Cl)Cl)n1 | 76.4% | 95% | 24.6% | 40.5% | 1.36% (active) | 55.6% | 88.4% | 18% | 75.8% | 10.9% | 15.9% | 50.8% | 79.6% | 14.5% | 16.7% | 81.7% | 37.8% | 32.8% | 83.9% | 80.1% |
| Cc1cc(N(CCCNc2ccnc3cc(Cl)ccc23)Cc2ccco2)nc(Cl)n1 | 31.5% | 68.1% | 76.6% | 41.6% | 57.1% | 27.1% | 59.9% | 67% | 55.6% | 24.5% | 71.6% | 9.75% (active) | 74% | 61.7% | 71.1% | 72.7% | 42.3% | 54.3% | 59.9% | 46.4% |
| CCN1CCN(C(=O)[C@]23CCC(C)(C)C[C@H]2C2=CC[C@@H]4[C@@]5(C)CC/C(=N/O)C(C)(C)[C@@H]5CC[C@@]4(C)[C@]2(C)CC3)CC1 | 69.7% | 66.5% | 86.1% | 76.9% | 72% | 52.7% | 45.2% | 74% | 57.5% | 87.9% | 86.4% | 58.8% | 62.9% | 9.19% (active) | 81.2% | 67.2% | 65.7% | 80.4% | 80.4% | 65.6% |
| CCC(CC)C(=O)OC(C)COc1ccc(C(C)(C)C)cc1 (stereo not given) | 105% | 100% | 109% | 103% | 106% | 92.6% | 70.5% | 69.2% | 97.4% | 124% | 106% | 87% | 94.5% | 108% | 113% | 99.1% | 106% | 109% | 66.7% | 96% |
| Cn1cccc1/C=C1/SC(=S)N(CCc2ccc(O)cc2)C1=O | 79.5% | 87.8% | 87.3% | 56.3% | 33.6% | 88.3% | 47.8% | 61.5% | 64.4% | 103% | 82.3% | 18.6% | 36.7% | 59.1% | 76.6% | 74% | 37.6% | 43.6% | 74.1% | 19.9% |
| Cc1cc2nc3c4cc(N)ccc4n(CCN(C)C)c3nc2cc1C | 6.58% (active) | 1.78% (active) | 7.13% (active) | 19% | 0.661% (active) | 37.6% | 13.2% | 5.34% (active) | 26.2% | -18.5% (active) | 12.6% | 5.75% (active) | -16.6% (active) | 7.84% (active) | 15.3% | 29.7% | 1.26% (active) | 10.5% | 11.9% | 7.08% (active) |
| O=C1c2cc3c(cc2-c2c1c1ccc(F)cc1c(=O)n2CCCN1CCOCC1)OCO3 | 40.6% | 20.4% | 79.8% | 18.9% | 14.1% | 68.4% | 25.5% | 33.8% | 24.1% | 55.1% | 28.4% | 41.6% | 101% | 105% | 70.6% | 43.3% | 21.7% | 11.2% | 62.7% | 23.2% |

Reference: PubChem BioAssay (NCI)
